# From PubChem BioAssay (NCATS)
# A number with no mark means an inactive call. Inconclusive results are not listed. Activity calls are given as the source filed them. Unless noted, calls come from the whole dose curve; as a rule, active = well fitted curve in either direction with a large enough effect (not every such curve was filed as active); inconclusive = small, poorly fitted or top-dose-only effect, or another doubt; inactive = flat fitted curve, though single readings scatter.
# Experiments:
# [1] = AP1 Signaling Pathway (AID 357); conditions: ME-180 AP-1-bla reporter, EGF-induced, beta-lactamase ratio, 5 h; at 17.2 µM (top of the series) unless noted;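 note: ME-180 reporter cells stimulated with EGF at its EC50 level; % is set by controls: 0 for no effect and ±100 for the full control effect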
# Summary of the method: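 Modulation of EGF-driven AP-1 transcription was assessed with a beta-lactamase reporter in ME-180 cells. Compound and EC50 EGF were co-incubated 5 hours at 37 °C before 2.5-hour CCF4 loading at room temperature and dual-emission reading.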
# [2] = Stat Signaling Pathway (AID 446); conditions: ME-180 SIE beta-lactamase reporter, IL-6 stimulated, 5 h; at 17.2 µM (top of the series) unless noted;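 note: ME-180 cervical cancer cells given 40 pM IL-6 alongside compound; SIE-controlled beta-lactamase reporter measured as 460/530 nm FRET emission ratio; % is set by controls: 0 for no effect and ±100 for the full control effect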
# Summary of the method: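 FRET read-out (405 nm excitation, 460/530 nm emission) of a beta-lactamase reporter under a STAT-inducible element in ME-180 cervical carcinoma cells. Cells with compound receive 40 pM IL-6 for 5 h. Values are normalised to AC90 stimulation and AC90 JAK-inhibitor controls.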
# [3] = target: Glucocorticoid receptor (Homo sapiens) (UniProt P04150); test: GR-GFP Redistribution (AID 450;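 active = compounds whose dose series gives a full or clear partial fitted curve of increased nuclear translocation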; note: potency is the fitted concentration of half-maximal effect)
# Sequence of Glucocorticoid receptor (Homo sapiens) (P04150 whole entry, looked up): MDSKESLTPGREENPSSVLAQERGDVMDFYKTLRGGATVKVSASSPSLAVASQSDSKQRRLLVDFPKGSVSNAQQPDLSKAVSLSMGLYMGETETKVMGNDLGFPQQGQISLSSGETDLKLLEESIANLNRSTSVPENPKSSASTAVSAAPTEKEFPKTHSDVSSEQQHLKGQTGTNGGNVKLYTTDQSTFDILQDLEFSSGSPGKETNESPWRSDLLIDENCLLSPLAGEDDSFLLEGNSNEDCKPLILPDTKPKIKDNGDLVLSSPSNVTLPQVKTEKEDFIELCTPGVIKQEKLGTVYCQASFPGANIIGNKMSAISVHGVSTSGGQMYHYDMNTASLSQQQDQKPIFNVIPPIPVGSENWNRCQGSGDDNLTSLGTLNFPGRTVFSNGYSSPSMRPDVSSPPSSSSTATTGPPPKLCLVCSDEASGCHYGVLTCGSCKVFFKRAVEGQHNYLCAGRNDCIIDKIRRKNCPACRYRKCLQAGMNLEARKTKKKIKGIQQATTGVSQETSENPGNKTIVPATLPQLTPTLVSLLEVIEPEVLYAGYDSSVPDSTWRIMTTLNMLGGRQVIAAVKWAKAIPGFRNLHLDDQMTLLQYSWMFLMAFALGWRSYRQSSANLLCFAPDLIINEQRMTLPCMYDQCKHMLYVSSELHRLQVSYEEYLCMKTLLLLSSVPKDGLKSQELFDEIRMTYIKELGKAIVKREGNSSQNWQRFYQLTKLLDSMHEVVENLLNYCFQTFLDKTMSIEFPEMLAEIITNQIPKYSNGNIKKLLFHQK
# [4] = qHTS Assay for Identification of Small Molecule Agonists for Hypoxia Response Element Signaling Pathway (AID 914; active = well fitted activation curve with a large enough effect in the signal ratio, with a control signal flat, not every such curve was filed as active; the % refers to the signal ratio; note: potency is the fitted concentration of half-maximal effect; for activation: % of control where 0% means no effect); conditions: ME-180 (cervical carcinoma) HRE-bla reporter, beta-lactamase ratio, CoCl2, 17 h; activation: stronger effect = higher value
# Summary of the method: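 HRE-bla ME-180 cells, overnight plating in Opti-MEM with 0.5% dialyzed FBS; cpd titration + EC50 CoCl2, 17 h, 37 degrees Celsius; CCF4 2.5 h RT; 460/530 nm ratio; AC50.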
# [5] = qHTS for Inhibitors of the vitamin D receptor (VDR): Hit Validation using a Texas Red Assay (AID 602201; active = well fitted curve in the direction sought with a large enough effect; note: potency is the fitted concentration of half-maximal effect); conditions: VDR coregulator binding, Texas Red fluorescence polarization; agonist-bound VDR ligand-binding domain
# Summary of the method: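 Fluorescence polarization (Ex 595/Em 615 nm) of Texas Red (7 nM) with 1.5 uM VDR-LBD and LG19078 (final concentrations). Compounds were incubated for 2 hours at room temperature.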
SMILES,"activity change, negative = inhibition [1]","activity, negative = inhibition [2]",Potency [3],Potency [4],activation [4],Potency [5]
CCOC(=O)C1=C(C)NC(SCC(=O)Nc2nc(C)cs2)=C(C#N)C1c1cccs1 (stereo unspecified),-22.9%,-27.7%,> 20.6 µM,10 µM (active),–,–
COc1ccc(C2=CC(c3ccc(C)cc3)n3nnnc3N2)cc1 (stereo unspecified),-20.8%,-14.7%,> 20.6 µM,10 µM (active),–,–
Cc1ccc2[nH]c3c(N4CCCCCC4)ncnc3c2c1,-20.6%,–,> 20.6 µM,–,–,–
CCOCCSc1nc2c(c(=O)[nH]c(=O)n2C)n1CCCc1ccccc1,3.98%,-3.21%,> 20.6 µM,–,6%,–
CCCN(CCC)C(=O)CC(c1ccc(F)cc1)c1ccco1 (stereo unspecified),13%,-3.11%,–,–,13.9%,–
COc1nc(N(C)S(=O)(=O)c2ccc(C)cc2)nc(C)c1Cl,-2.26%,5.02%,> 20.6 µM,–,-6.79%,–
N=c1c(C(=O)NCc2ccccc2)cc2c(=O)n3ccccc3nc2n1Cc1ccco1,-5.29%,19.8%,> 20.6 µM,6.31 µM (active),–,–
CCc1nc(N2CCCC2)c(C#N)c2c1CCCC2,-16.4%,-19.9%,> 20.6 µM,–,-12%,–
Cc1nc(Sc2cccn2C)c(C(F)(F)F)c(=O)[nH]1,-5.32%,-1.21%,> 20.6 µM,–,6.77%,–
CCCc1cc(=O)oc2c(CN3CCN(C)CC3)c(O)c(Cl)cc12,-0.941%,-1.37%,> 20.6 µM,5.01 µM (active),–,–
CCN1CCN(c2nc3c(C)cccn3c(=O)c2/C=C(\C#N)S(=O)(=O)c2ccccc2)CC1,-5.82%,-5.71%,> 20.6 µM,–,5.25%,–
CC(CN1CCN(C)CC1)OC(=O)c1ccc(Cl)cc1Cl (stereo unspecified),12%,-1.03%,> 20.6 µM,–,-4.39%,–
COc1cccc(/C(O)=C2/C(=O)C(=O)N(CCCN(C)C)C2c2cccc(Cl)c2)c1 (stereo unspecified),5.09%,5.04%,> 20.6 µM,–,9.88%,–
COc1ccc(OC)c2c(N)c(C#N)c(C(F)(F)C(F)(F)F)nc12,5.08%,14%,> 20.6 µM,10 µM (active),–,–
CC(C)Oc1ccc(C(=O)CCN2CCCCC2)cc1,-9.61%,-10.9%,> 20.6 µM,–,–,3.98 µM (active)
CCOC(=O)c1sc2c(c1C)c(=O)c(C(=O)OCC)cn2CC,-9.16%,6.04%,> 20.6 µM,–,16.2%,–
